# Measurements: PubChem BioAssay
# Results filed as inconclusive are left out. Calls of active or inactive are those of the source. Unless noted, no cut-off is given here; in the data, nearly all actives have AC50 up to about 26 µM.
# Legend:
# [1] = viability loss in pontine glioma line – cell-based, SU-DIPG-XVII, MIPE5.0, CellTiter-Glo, qHTS, dose response (AID 1347060); conditions: CellTiter-Glo ATP luminescence;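 for AC50: cells exposed to compound for 48 hours before viability readout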
# [2] = viability loss in pontine glioma line – cell-based, SU-DIPG-XIII, MIPE5.0, CellTiter-Glo, qHTS, dose response (AID 1347064; cut-off not given, nearly all actives have AC50 up to about 23 µM;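 for AC50: cells exposed to compound for 48 hours before the viability read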); conditions: CellTiter-Glo ATP luminescence
# [3] = viability loss in pontine glioma line – cell-based, SU-DIPG-XXV, MIPE5.0, CellTiter-Glo, qHTS, dose response (AID 1347065); conditions: CellTiter-Glo ATP luminescence;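 note: cells exposed to compound for 48 hours before ATP readout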
# [4] = JHH-DIPG-1 glioma cell viability, MIPE5.0 library, CellTiter-Glo luminescence, qHTS (AID 1347067); conditions: JHH-DIPG-1 glioma viability, CellTiter-Glo ATP luminescence;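 note: cells exposed to compound for 48 hours before readout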
# [5] = growth inhibition of DIPG cells – cell-based, MIPE5.0 library, qHTS (AID 1347068; cut-off not given, nearly all actives have IC50 up to about 30 µM;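 for IC50: cells exposed to compound for 48 hours before viability readout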); conditions: SU-DIPG-XXV viability
Structure (SMILES),AC50 [1],AC50 [2],AC50 [3],AC50 [4],IC50 [5],outcome [1],outcome [2],outcome [3],outcome [4],outcome [5]
N#Cc1ccnc(Nc2cc(C3CCN(C4COC4)CC3)cc(N3CCC(F)(F)C3)n2)c1,2.63 µM (active),5.25 µM (active),1.48 µM (active),5.9 µM (active),11.8 µM (active),,,,,
N#Cc1ccnc(N2C(=O)CC[C@H]2C(=O)N(c2cncc(F)c2)C(C(=O)NC2CC(F)(F)C2)c2ccccc2Cl)c1 (stereo not given in full),,,,,,inactive,inactive,inactive,inactive,inactive
CCC(C)CNCC(=O)N1CCc2sccc2C1c1cccc(C)n1 (stereo not given),,,,,,inactive,inactive,inactive,inactive,inactive
C[C@@H](Oc1cc(C(=O)Nc2ccc(C(=O)N3CCN(C)CC3)cc2)nnc1N)c1c(Cl)ccc(F)c1Cl,0.118 µM (active),0.417 µM (active),0.742 µM (active),16.6 µM (active),7.42 µM (active),,,,,
CCc1c(-c2ccccc2C)nc2c(C#N)c[nH]n2c1=O,,,,,,inactive,inactive,inactive,inactive,inactive
COc1ccc2cc(OCC3(C(=O)O)CN(C(=O)c4ccc(F)cc4)C3)ccc2c1,,,,,,inactive,inactive,inactive,inactive,inactive
CC1(C)CN(C(=O)c2ccc(-c3cccc4nc(NC(=O)C5CC5)nn34)cc2)C1,,,,,,inactive,inactive,inactive,inactive,inactive
O=C(/C=C\n1cnc(-c2cc(C(F)(F)F)cc(C(F)(F)F)c2)n1)NNc1cnccn1,1.66 µM (active),16.6 µM (active),4.17 µM (active),16.6 µM (active),14.8 µM (active),,,,,
Nc1nc(Nc2ccc3c(c2)CC[C@@H](N2CCCC2)CC3)nn1-c1cc2c(nn1)-c1ccccc1CCC2,9.34 µM (active),16.6 µM (active),6.61 µM (active),20.9 µM (active),26.3 µM (active),,,,,
CC(=O)Nc1cc(Oc2ccc3c(nc(Nc4ccc(F)cc4F)n3C)c2C)ccn1,0.372 µM (active),4.17 µM (active),0.118 µM (active),0.525 µM (active),1.05 µM (active),,,,,
C[C@H](Nc1nc(N[C@H](C)C(F)(F)F)nc(-c2cccc(Cl)n2)n1)C(F)(F)F,,,,,,inactive,inactive,inactive,inactive,inactive
Nc1ncnc(Nc2ccc(OCc3ccccc3)c(Cl)c2)c1/C=N/OCCN1CCOCC1,23.5 µM (active),16.6 µM (active),16.6 µM (active),18.6 µM (active),14.8 µM (active),,,,,
C=CC(=O)Nc1cccc(Oc2nc(Nc3ccc(N4CCN(C)CC4)c(F)c3)nc3[nH]ccc23)c1,2.63 µM (active),5.25 µM (active),1.86 µM (active),9.34 µM (active),0.833 µM (active),,,,,
FC(F)(F)c1ccc(Nc2nc(-c3c(C(F)(F)F)nc4ccccn34)cs2)cc1,0.372 µM (active),14.8 µM (active),0.372 µM (active),1.86 µM (active),3.32 µM (active),,,,,
CC(C)(C)C(=O)N1N=CC[C@H]1c1ccccc1,,,,,,inactive,inactive,inactive,inactive,inactive
O=C(NO)c1ccc(C2=Nc3ccccc3Oc3ccccc32)cc1,10.5 µM (active),5.25 µM (active),7.42 µM (active),11.8 µM (active),14.8 µM (active),,,,,
NC(CC1c2ccccc2Oc2ccccc21)(C(=O)O)C1CC1C(=O)O (stereo not given),,,,,,inactive,inactive,inactive,inactive,inactive
CCN1CCN(Cc2ccc(NC(=O)c3ccc(C)c(/C=C/c4cnc5[nH]ccc5c4OC)c3)cc2C(F)(F)F)CC1,1.86 µM (active),2.35 µM (active),2.09 µM (active),3.72 µM (active),3.72 µM (active),,,,,
COc1cc2c(cc1OCCCN1CCCC1)N=C(N)C21CCC1,,,,,,inactive,inactive,inactive,inactive,inactive
C=CC(=O)N1CCC(Oc2cc3c(Nc4ccc(Cl)c(Cl)c4F)ncnc3cc2OC)CC1,6.61 µM (active),5.25 µM (active),3.32 µM (active),5.25 µM (active),16.6 µM (active),,,,,
COc1cc2c(NC3CCN(CC4CCCCC4)CC3)nc(N3CCCN(C(C)C)CC3)nc2cc1OCCCN1CCCCC1,14.8 µM (active),18.6 µM (active),13.2 µM (active),20.9 µM (active),5.25 µM (active),,,,,
COc1c(Nc2ncc(Cl)c(N[C@H]3[C@H](C(N)=O)[C@@H]4C=C[C@@H]3C4)n2)ccc2c1CCC(N1CCOCC1)CC2 (stereo not given in full),4.17 µM (active),4.17 µM (active),2.95 µM (active),8.33 µM (active),5.9 µM (active),,,,,
COc1cc(C(=O)NC2CCN(C)CC2)c(F)cc1Nc1ncc2c(n1)N(C1CCCC1)CC(F)(F)C(=O)N2C,0.0934 µM (active),1.86 µM (active),0.118 µM (active),20.9 µM (active),4.17 µM (active),,,,,
CC(=O)c1ccc2c(c1)c1cc(C(C)=O)ccc1n2CCNC(C)C,2.95 µM (active),4.68 µM (active),3.32 µM (active),2.63 µM (active),5.9 µM (active),,,,,
